This note sets out measurements from PubChem BioAssay.

Unmarked numbers belong to inactive results.

For one assay, the target named is NADPH oxidase 2 (Homo sapiens) (UniProt P04839). The assay is described as follows: NOX2-dependent H2O2 signal modulators, primary screen, NOX inhibitor project, cell-based, HEK293-NOX2, PMA-stimulated, Amplex Red fluorescence (AID 1159). Further: test concentration not given here. As to conditions: 45 min, higher = more signal, called active from +8 up or from −8 down.
Chain of NADPH oxidase 2 (Homo sapiens) (P04839 whole entry, looked up): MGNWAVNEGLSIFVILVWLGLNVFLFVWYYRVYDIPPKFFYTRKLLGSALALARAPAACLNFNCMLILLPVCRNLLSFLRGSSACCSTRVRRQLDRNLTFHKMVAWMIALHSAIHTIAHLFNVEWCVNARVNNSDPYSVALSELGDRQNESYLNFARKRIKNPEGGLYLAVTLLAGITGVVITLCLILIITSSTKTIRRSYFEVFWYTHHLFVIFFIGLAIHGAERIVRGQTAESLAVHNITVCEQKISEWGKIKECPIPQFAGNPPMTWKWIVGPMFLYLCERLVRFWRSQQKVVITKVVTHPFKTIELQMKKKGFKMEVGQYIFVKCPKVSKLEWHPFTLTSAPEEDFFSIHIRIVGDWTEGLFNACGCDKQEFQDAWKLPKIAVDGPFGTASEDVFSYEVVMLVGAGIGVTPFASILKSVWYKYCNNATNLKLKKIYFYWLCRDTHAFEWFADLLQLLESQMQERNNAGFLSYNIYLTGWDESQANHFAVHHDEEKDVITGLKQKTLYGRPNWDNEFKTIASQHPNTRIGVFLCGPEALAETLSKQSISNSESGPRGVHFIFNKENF
Turning to `CN1C(=O)C2C=CC(C(O)c3c(F)cccc3Cl)N(NC(=O)OC(C)(C)C)C2C1=O` (stereo not given), the z-score is -1.06.
Regarding `C=C[C@H](C)[C@@H](OC(=O)Nc1ccc(SC)cc1)c1ccc(O)c2ccccc12`, the z-score is -5.52.
Regarding `COc1ccccc1CN1C(=O)c2ccccc2[C@@H](C(=O)NCc2ccccc2)[C@@H]1c1ccc(CO)cc1`, the z-score is -1.11.
Consider `O=C1OCC=C[C@H]2OC34C=CCN(Cn5nnc6ccccc65)C(=O)[C@H]3N(CCCCCO)C(=O)[C@@H]4[C@@H]12` (stereo not given in full), for which the z-score is 1.95.
Regarding `Cc1ccc(S[C@]2(C(=O)NCC(C)C)CC(=O)N(Cc3cc(C(F)(F)F)cc(C(F)(F)F)c3)[C@@H]2c2ccc(CO)cc2)cc1`, the z-score was 1.73.
With `CS(=O)(=O)CCOC(=O)C1=CC(CCCO)=CC(C2CC2)N(Cc2cc3c(cc2Br)OCO3)C=C1C(=O)OCCS(C)(=O)=O` (stereo not given), the z-score is -1.56.
As to `C=CCOC(=O)[C@H]1[C@@H]2C(=O)O[C@@H](c3ccccc3)[C@@H](c3ccccc3)N2[C@@H](c2ccc(OCCOC(=O)[C@H]3C[C@H]4C(=O)N[C@@H](CCCCN(C)C)C(=O)N4[C@H]3c3cccc(OCCO)c3)cc2)[C@]12C(=O)Nc1ccc(I)cc12`, the z-score is 2.18.
As for `COc1ccc([Si](C)(C)[C@H]2[C@H](CC(=O)N3CCC[C@H]3CO)O[C@@]3(C(=O)N(Cc4cccc(N5CCOC5=O)c4)c4ccccc43)[C@@H]2C)cc1`, the z-score is 1.73.
Regarding `O=C1OCCC=C[C@H]2OC34C=CCN(c5ccc(Cl)cc5)C(=O)[C@H]3N(CCCO)C(=O)[C@@H]4C12` (stereo not given in full), the z-score is 0.736.
For the molecule `COc1ccc(C(O)C2C=CC3C(=O)N(C)C(=O)C3N2N(c2ccccc2)c2ccccc2)c2ccccc12` (stereo not given), the z-score was -0.549.
On to `COCC(=C=CC[C@H](O)c1cccc(OCCO)c1)CCO`, for which the z-score was -1.67.
Take `CC[C@@H]1C=C(C(=O)O)[C@H](c2ccc(C)cc2)N1S(=O)(=O)c1ccc(C)cc1`: the z-score is 0.587.
On the same count and under the same terms, under `O=C1NC(=O)C2C1C=CC(C(O)C1CC=CCC1)N2Nc1ccccn1` (stereo not given) stands -2.27; under `COc1ccc(C(=O)Nc2cccc(CN3C(=O)[C@]4(O[C@H](CCn5cc(CCO)nn5)[C@@H]([Si](C)(C)c5ccc(OC)cc5)[C@@H]4C)c4ccccc43)c2)cc1`, -1.91.
As to `CS(=O)(=O)CCOC(=O)C1=CC(CCCO)=CC(c2ccc(CN3CCCC3)cc2)N(Cc2cccc(OC(F)(F)F)c2)C=C1C(=O)OCCS(C)(=O)=O` (stereo not given), the z-score was -0.302.
Still for that read-out and setting: in the case of `COC(=O)c1c2oc(c1C(=O)OC)C(=O)N[C@@H](C(C)C)Cn1cc(nn1)C1(CCCCC1)NC(=O)N[C@H](CO)CC2` it was 0.644; in that of `O=C1O[C@@H](c2ccccc2)[C@@H](c2ccccc2)N2[C@@H](c3ccc(OCCO)cc3)[C@]3(C(=O)Nc4ccc(C#CCCO)cc43)[C@@H](C(=O)NC[C@H](O)c3ccccc3)[C@H]12`, 2.21.
On to `CC(c1ccccc1)C(O)C1C=CC2C(=O)N(c3ccccc3)C(=O)C2N1Nc1ccccc1` (stereo not given), for which the z-score is -3.18.
`CC1CC/C=C\[C@H]2OC34C=CCN(Cc5ccccc5)C(=O)[C@H]3N(C(C)CO)C(=O)[C@@H]4C2C(=O)O1` (stereo not given in full): the z-score was 0.799.

In a further assay the target is NADPH oxidase 4 (Homo sapiens) (UniProt Q9NPH5). The assay is described as follows: NOX4-dependent H2O2 signal modulators, primary screen, NOX inhibitor project, cell-based, HEK293-NOX4, tetracycline-induced, Amplex Red fluorescence (AID 1160). The settings on record: 45 min, higher = more signal, called active from +8 up or from −8 down.
Chain of NADPH oxidase 4 (Homo sapiens) (Q9NPH5 whole entry, looked up): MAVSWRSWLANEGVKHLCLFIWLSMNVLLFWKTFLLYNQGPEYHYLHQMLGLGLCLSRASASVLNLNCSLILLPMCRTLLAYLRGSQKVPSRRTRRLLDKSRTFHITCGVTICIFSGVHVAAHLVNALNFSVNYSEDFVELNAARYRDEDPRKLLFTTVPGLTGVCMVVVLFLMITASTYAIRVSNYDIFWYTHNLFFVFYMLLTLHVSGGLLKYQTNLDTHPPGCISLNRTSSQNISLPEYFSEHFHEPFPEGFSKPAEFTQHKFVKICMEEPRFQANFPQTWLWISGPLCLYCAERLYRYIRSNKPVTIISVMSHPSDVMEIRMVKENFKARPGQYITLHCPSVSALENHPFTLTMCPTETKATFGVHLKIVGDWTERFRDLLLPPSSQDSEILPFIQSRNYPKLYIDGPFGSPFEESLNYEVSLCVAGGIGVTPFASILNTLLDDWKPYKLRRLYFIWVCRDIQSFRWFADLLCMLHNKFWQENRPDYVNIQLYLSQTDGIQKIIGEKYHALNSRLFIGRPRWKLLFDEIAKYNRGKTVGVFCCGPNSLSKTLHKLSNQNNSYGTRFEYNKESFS
For the molecule `COc1ccc([Si](C)(C)[C@@H]2[C@@H](CCO)O[C@]3(C(=O)N(Cc4cccc(N5CCOC5=O)c4)c4ccccc43)[C@H]2C)cc1`, the z-score is 2.15.
Consider `CCOC(=O)C1=CC[C@H]2C(=O)N(c3ccccc3)C(=O)[C@@H]12`, for which the z-score was -2.03.
In the case of `CCOC(=O)C[C@H]1[C@H](OC(=O)c2ccc(C(=O)c3ccccc3)cc2)[C@@H](NC(=O)Cc2ccc(OC)cc2)c2cc(OCCCO)ccc2N1C(=O)c1ccc2ccccc2n1`, the z-score was 0.492.
The same measure, in the same setting: in the case of `COC(=O)[C@@]1(Cc2ccc(F)cc2)[C@H]2c3cc(C(=O)N(C)C)n(Cc4cc(C)n(C)n4)c3C[C@H]2CN1C(=O)c1ccccc1` it was -0.354; in that of `CCCC[C@@H]1C[C@H]1[C@@H](NC(=O)c1cccnc1)c1ccc(Cl)cc1`, -1.3; in that of `[N-]=[N+]=Nc1ccccc1C[C@@]1(C(=O)N2CCCCC2)N=C(c2ccc(OCCCO)cc2)O[C@@H]1c1ccccc1N=[N+]=[N-]`, -0.141.
Same read-out and setting: under `C=CCC(OC(C)=O)[C@@H]1[C@@H](N(Cc2ccc(-c3cccc(C(F)(F)F)c3)o2)C(=O)c2cccc3ccccc23)c2cc(OCCCO)ccc2N1C(=O)Cc1ccc2ccccc2c1` (stereo not given in full) stands -0.933.
On to `CCCCN1CC=CC23O[C@@H]4C=CCOC(=O)[C@@H]4[C@H]2C(=O)N(CCCCCCO)[C@@H]3C1=O` (stereo not given in full), for which the z-score is -0.282.
As to `O=C1C2C=CC(C(O)C=Cc3ccc([N+](=O)[O-])cc3)N(n3cnnc3)C2C(=O)N1Cc1ccccc1` (stereo not given), the z-score was -0.711.
For the molecule `O=C1[C@H]2C=C(Br)[C@H](C[C@@H]2OCCCCCCO)[C@@]12CO2`, the z-score was 0.633.
For the molecule `CCCCCCCCCCC(O)C1C=CC2C(=O)NC(=O)C2N1Nc1ccc(Cl)cc1Cl` (stereo not given), the z-score is -1.86.
`C=CC1c2cc(O)c(OC)cc2CCN1Cc1cccc(OC(F)(F)F)c1` (stereo not given): the z-score is -2.9.
Consider `CC(C)[Si](C#C[Si](C(C)C)(C(C)C)C(C)C)(O[C@H](C)c1cn(Cc2ccccc2)nn1)C(C)C`, for which the z-score is -0.748.
Same read-out and setting: under `O=C1O[C@H](c2ccccc2)[C@H](c2ccccc2)N2[C@H]1[C@@H](C(=O)NC[C@H](O)c1ccccc1)[C@]1(C(=O)Nc3ccc(C#CC4=CCCCC4)cc31)[C@H]2c1ccccc1OCCO` stands 1.04; under `COc1ccc(-c2cc3c(c(Cc4ccccc4)n2)[Si](C(C)C)(C(C)C)OC3)cn1`, -0.121; under `C=CCC(OC(C)=O)[C@@H]1[C@@H](N(Cc2ccc(-c3cccc(C(F)(F)F)c3)o2)C(=O)Cc2ccc(OC)cc2)c2cc(OCCCO)ccc2N1C(=O)c1ccc2ccccc2c1` (stereo not given in full), -1.99.
As for `CCC(CC)C(O)C1C=CC2C(=O)N(c3ccccc3)C(=O)C2N1Nc1ccccc1` (stereo not given), the z-score was -3.29.
Still for that read-out and setting: under `CN1C(=O)C2C=CC(C(O)c3c(F)cccc3Cl)N(NC(=O)OC(C)(C)C)C2C1=O` (stereo not given) stands -0.495.
Take `C=C[C@H](C)[C@@H](OC(=O)Nc1ccc(SC)cc1)c1ccc(O)c2ccccc12`: the z-score was -1.45.
Consider `COc1ccccc1CN1C(=O)c2ccccc2[C@@H](C(=O)NCc2ccccc2)[C@@H]1c1ccc(CO)cc1`, for which the z-score is 0.148.
Consider `O=C1OCC=C[C@H]2OC34C=CCN(Cn5nnc6ccccc65)C(=O)[C@H]3N(CCCCCO)C(=O)[C@@H]4[C@@H]12` (stereo not given in full), for which the z-score is 0.223.
As to `Cc1ccc(S[C@]2(C(=O)NCC(C)C)CC(=O)N(Cc3cc(C(F)(F)F)cc(C(F)(F)F)c3)[C@@H]2c2ccc(CO)cc2)cc1`, the z-score was 0.823.
Take `CS(=O)(=O)CCOC(=O)C1=CC(CCCO)=CC(C2CC2)N(Cc2cc3c(cc2Br)OCO3)C=C1C(=O)OCCS(C)(=O)=O` (stereo not given): the z-score was -0.0814.
As to `C=CCOC(=O)[C@H]1[C@@H]2C(=O)O[C@@H](c3ccccc3)[C@@H](c3ccccc3)N2[C@@H](c2ccc(OCCOC(=O)[C@H]3C[C@H]4C(=O)N[C@@H](CCCCN(C)C)C(=O)N4[C@H]3c3cccc(OCCO)c3)cc2)[C@]12C(=O)Nc1ccc(I)cc12`, the z-score is 1.01.
With `COc1ccc([Si](C)(C)[C@H]2[C@H](CC(=O)N3CCC[C@H]3CO)O[C@@]3(C(=O)N(Cc4cccc(N5CCOC5=O)c4)c4ccccc43)[C@@H]2C)cc1`, the z-score was 1.76.
In the case of `O=C1OCCC=C[C@H]2OC34C=CCN(c5ccc(Cl)cc5)C(=O)[C@H]3N(CCCO)C(=O)[C@@H]4C12` (stereo not given in full), the z-score was -0.818.
With `COc1ccc(C(O)C2C=CC3C(=O)N(C)C(=O)C3N2N(c2ccccc2)c2ccccc2)c2ccccc12` (stereo not given), the z-score was -0.247.
On to `COCC(=C=CC[C@H](O)c1cccc(OCCO)c1)CCO`, for which the z-score was -0.625.
Still for that read-out and setting: in the case of `CC[C@@H]1C=C(C(=O)O)[C@H](c2ccc(C)cc2)N1S(=O)(=O)c1ccc(C)cc1` it was -0.57; in that of `O=C1NC(=O)C2C1C=CC(C(O)C1CC=CCC1)N2Nc1ccccn1` (stereo not given), -2.52; in that of `COc1ccc(C(=O)Nc2cccc(CN3C(=O)[C@]4(O[C@H](CCn5cc(CCO)nn5)[C@@H]([Si](C)(C)c5ccc(OC)cc5)[C@@H]4C)c4ccccc43)c2)cc1`, -0.0331.
With `CS(=O)(=O)CCOC(=O)C1=CC(CCCO)=CC(c2ccc(CN3CCCC3)cc2)N(Cc2cccc(OC(F)(F)F)c2)C=C1C(=O)OCCS(C)(=O)=O` (stereo not given), the z-score is -0.764.
Take `COC(=O)c1c2oc(c1C(=O)OC)C(=O)N[C@@H](C(C)C)Cn1cc(nn1)C1(CCCCC1)NC(=O)N[C@H](CO)CC2`: the z-score was 0.758.
As to `O=C1O[C@@H](c2ccccc2)[C@@H](c2ccccc2)N2[C@@H](c3ccc(OCCO)cc3)[C@]3(C(=O)Nc4ccc(C#CCCO)cc43)[C@@H](C(=O)NC[C@H](O)c3ccccc3)[C@H]12`, the z-score was 1.71.
Consider `CC(c1ccccc1)C(O)C1C=CC2C(=O)N(c3ccccc3)C(=O)C2N1Nc1ccccc1` (stereo not given), for which the z-score is -4.79.
Take `CC1CC/C=C\[C@H]2OC34C=CCN(Cc5ccccc5)C(=O)[C@H]3N(C(C)CO)C(=O)[C@@H]4C2C(=O)O1` (stereo not given in full): the z-score was -0.657.
